Laboratory results published in PubChem BioAssay (NCI).
This is part of a sample that, as a whole, favours compounds with a hit. Of some 79,000 tested, about 15% had one in any assay. Activity calls are given as the source filed them. Cut-off read from the data, not from the text of the source: active = growth inhibition above about 70%; inactive = the rest.

Experiment: NCI Yeast Anticancer Drug Screen. Data for the rad50 strain (AID 155);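 note: 0% = growth of vehicle-only cultures of the same strain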
Details: S. cerevisiae rad50 strain growth inhibition; at 50.0 µM; hits give high values
How it was run: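 Cells are treated with compound, grown, and their growth is then scored against vehicle-only cultures of the same repair-deficient yeast strain.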

SMILES | growth inhibition
O=C(O)C1C(C2c3ccc(O)cc3Oc3cc(O)ccc32)C2(Cl)C(Cl)=C(Cl)C1(Cl)C2(Cl)Cl (stereo not given) | 95.3% (active)
C1=CC2=CC=CC3c4nc5ccc6ccccc6c5nc4C(=C1)C23 (stereo not given) | 11.4% (inactive)
O=C1c2c(c3c4ccccc4[nH]c3c3[nH]c4ccccc4c23)C(=O)N1Cc1ccccc1 | -9.4% (inactive)
CC(C)(CC1(C)NC(=O)NC1=O)OCc1ccccc1 (stereo not given) | -0.5% (inactive)
NC(=O)N/N=C/c1cccc([N+](=O)[O-])c1 | -7% (inactive)
O=C(CN=C(CN(c1ccccc1)c1ccccc1)Oc1c(Cl)cc(Cl)cc1Cl)N1c2ccccc2Sc2ccccc21 | 4.75% (inactive)
N#C/C(=C\N1CC(=O)NC1=S)c1nc2ccccc2s1 | 4.75% (inactive)
CC1=C(c2cc(C(=O)Nc3cc(C)ccc3C)nc(N)n2)Sc2ccccc2N1 | 5.25% (inactive)
CC(=O)OC/C=C(C)/C=C/C=C(C)/C=C/C1=C(C)CCCC1(C)C | -15.4% (inactive)
CCN(C(=S)Nc1cccc2ccccc12)c1ccccc1 | -4.05% (inactive)
Cc1ccc(C)c2c1CCc1cc3ccccc3nc1-2 | 26.4% (inactive)
CN=Cc1c(O)ccc2ccccc12.[Cu+2] | 15.3% (inactive)
Cc1[nH]c(C)c2ccc(=O)ccc12 | -51.4% (inactive)
O=C1C2C(Cl)C(Cl)C(Cl)C(Cl)C2C(=O)N1NC1CCC([N+](=O)[O-])CC1[N+](=O)[O-] (stereo not given) | -22.9% (inactive)
CC(=O)NC1C(OC(C)C(=O)NC(C(=O)NC(CCC(=O)NCCCNC2c3ccccc3Nc3cccc([N+](=O)[O-])c32)C(N)=O)C(C)C)C(O)C(CO)OC1(C)OCc1ccccc1 (stereo not given) | -29.1% (inactive)
CCSc1n[nH]c(=O)nc1SC | 4.3% (inactive)
CC(C)CCOC(=O)C1C(=O)CC(c2ccccc2)C1c1ccccc1 (stereo not given) | 11.1% (inactive)
CCCOC(=O)COc1ccccc1 | 10.1% (inactive)
Cn1c(-c2ccc(/C=N/N=C(N)N)cc2)c[n+]2ccccc12 | 8.85% (inactive)
CC1(C)CCCCC1/C=C/C(CC(O)(C(F)(F)F)C(F)(F)F)=N\Nc1ccc([N+](=O)[O-])cc1[N+](=O)[O-] (stereo not given) | 15.1% (inactive)

SMILES | growth inhibition
CCOC(=O)Nc1ccc(Cl)cc1Cl | -16.3% (inactive)
COC(=O)COc1ccccc1[N+](=O)[O-] | -0.15% (inactive)
CCCCOB(OCCCC)Oc1c(C(C)(C)C)cccc1C(C)(C)C | 2.7% (inactive)
N#CCCN(CCC#N)c1nc(-c2ccccc2)nc(N(CCC#N)CCC#N)n1 | -1.95% (inactive)
COC1OC(=O)c2cccc3cccc1c23 (stereo not given) | -9.3% (inactive)
CC(O)C(=O)OCCOCCOC(=O)C(C)O (stereo not given) | 21.4% (inactive)
Cc1ccc(S(=O)(=O)OC(c2ccccc2)C(F)(F)F)cc1 (stereo not given) | -4.05% (inactive)
COc1cccc(C[n+]2cc([O-])on2)c1 | -16.1% (inactive)
COc1ccc(-c2cc(-c3ccccc3)c(-c3ccccc3)nn2)cc1CN1CCOCC1 | 2.65% (inactive)
CC(C)C[C@H](NC(=O)[C@H](CCc1ccccc1)NC(=O)c1ccc2ccccc2n1)B(O)O | 60.8% (inactive)
Cc1ccc(C)c(OC(=O)NC2CCCCC2)c1 | -4.9% (inactive)
CC(O)C(O)C(O)C(=O)C=O (stereo not given) | 5.8% (inactive)
O=c1[nH]c(Nc2ccccc2)nc2c1ncn2CC(O)CSCCO (stereo not given) | 16.1% (inactive)
Cc1cc2ccccc2c[n+]1CC(=O)CC([O-])(C(F)(F)F)C(F)(F)F | 2.85% (inactive)
O=[N+]([O-])c1ccc(CCCc2ccc([N+](=O)[O-])cc2)cc1 | 39.6% (inactive)
CCOc1ccc(/C=C(\NC(=O)c2ccccc2)C(=O)Nc2ccccc2)cc1OC | 4.8% (inactive)
O=C(NC1COB(c2cccc([N+](=O)[O-])c2)OC1c1ccc([N+](=O)[O-])cc1)C(Cl)Cl (stereo not given) | 12.8% (inactive)
c1ccc2c(c1)CCc1cc3cc4c(nc3nc1-2)-c1ccccc1CC4 | -14.4% (inactive)
CCOC(=O)c1ccc2c3c(ccc([N+](=O)[O-])c13)CC2 | -7% (inactive)
Brc1ccccc1-c1nnc(-c2cccc3ccccc23)o1 | -20.9% (inactive)
